Measurements from PubChem BioAssay (NCI).
About 79,000 compounds went through this panel and 15% of them were active in at least one assay; those are over-represented in the sample as a whole. A number with no mark means an inactive call. Active and inactive are the calls of the source. No stated cut-off is given here; in the data, active means growth inhibition above about 70%; inactive means the rest.

Assays:
[1] = NCI Yeast Anticancer Drug Screen. Data for the mlh1 rad18 strain (AID 175); conditions: S. cerevisiae mlh1 rad18 strain growth inhibition, active compounds read high
Procedure, shortened: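 Genetically defined yeast (DNA repair-deficient) exposed to compounds; growth inhibition determined relative to vehicle.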

[2] = NCI Yeast Anticancer Drug Screen. Data for the rad18 strain (AID 177); conditions: S. cerevisiae rad18 mutant growth inhibition, active compounds read high
Procedure, shortened: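 Vehicle-treated cultures served as the baseline for scoring compound-induced growth inhibition in DNA-repair-mutant yeast.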

[3] = NCI Yeast Anticancer Drug Screen. Data for the rad52 strain (AID 147);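 further: 0% = growth of vehicle-treated control cultures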; conditions: S. cerevisiae rad52 mutant growth inhibition, active compounds read high
Procedure, shortened: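 The repair-mutant yeast strain was incubated with compounds, then growth was read and inhibition derived relative to vehicle.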

[4] = NCI Yeast Anticancer Drug Screen. Data for the mgt1 strain (AID 153); conditions: S. cerevisiae mgt1 mutant growth inhibition, active compounds read high
Procedure, shortened: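 Vehicle-normalized growth inhibition is determined in mgt1 yeast, a strain selected for a defined alteration in DNA repair or cell cycle control.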

[5] = NCI Yeast Anticancer Drug Screen. Data for the rad50 strain (AID 155);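 further: 0% = growth of vehicle-only cultures of the same strain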; conditions: S. cerevisiae rad50 strain growth inhibition, active compounds read high
Procedure, shortened: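 Inhibition values express reduced yeast growth in compound-treated cultures relative to vehicle-treated controls.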

[6] = NCI Yeast Anticancer Drug Screen. Data for the mec2-1 strain (AID 157); conditions: S. cerevisiae mec2-1 strain, active compounds read high
Procedure, shortened: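 Mutant yeast (mec2-1) grown with compound; growth inhibition relative to vehicle control reported.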

[7] = NCI Yeast Anticancer Drug Screen. Data for the sgs1 mgt1 strain (AID 161);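 further: 0% = growth of cultures given vehicle only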; conditions: S. cerevisiae sgs1 mgt1 strain, active compounds read high
Procedure, shortened: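 This yeast growth screen uses a strain with defined DNA-repair lesions; compound-treated growth is compared with vehicle-treated growth.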

[8] = NCI Yeast Anticancer Drug Screen. Data for the CLN2oe strain (AID 163);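 further: 0% = growth of vehicle-only control cultures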; conditions: S. cerevisiae CLN2oe strain, active compounds read high
Procedure, shortened: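 Compounds are applied to yeast harbouring a defined cell-cycle control change; reduced growth compared with vehicle-treated controls gives the value.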

[9] = NCI Yeast Anticancer Drug Screen. Data for the cln2 rad14 strain (AID 165);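 further: 0% = growth equal to vehicle treated cultures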; conditions: S. cerevisiae cln2 rad14 strain, active compounds read high
Procedure, shortened: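 Readout is yeast growth inhibition versus vehicle-treated controls, using a strain with cln2 and rad14 alterations exposed to compound.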

[10] = NCI Yeast Anticancer Drug Screen. Data for the bub3 strain (AID 167); conditions: S. cerevisiae bub3 mutant strain, active compounds read high
Procedure, shortened: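 Steps: expose the mutant yeast strain to compound; grow alongside vehicle-treated cultures; measure growth; express inhibition against the vehicle cultures.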

[11] = NCI Yeast Anticancer Drug Screen. Data for the wt2 strain (AID 169);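 further: 0% = growth of vehicle-treated yeast cultures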; conditions: S. cerevisiae wt2 strain growth inhibition, active compounds read high
Procedure, shortened: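 Against vehicle-treated controls, the growth of yeast exposed to each compound was compared, and the inhibition was recorded.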

[12] = NCI Yeast Anticancer Drug Screen. Data for the mlh1 strain (AID 171);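 further: 0% = growth of vehicle-treated control cultures of the same strain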; conditions: S. cerevisiae mlh1 strain growth inhibition, active compounds read high
Procedure, shortened: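 Measured: yeast growth. Reference: vehicle-treated controls. Organism: strain with a defined alteration affecting DNA damage repair or cell cycle control, treated with compound.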

[13] = NCI Yeast Anticancer Drug Screen. Data for the sgs1 strain (AID 173);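 further: 0% = growth of vehicle-only control cultures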; conditions: S. cerevisiae sgs1 mutant, active compounds read high
Procedure, shortened: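 Each compound was added to cultures of the altered yeast strain. Growth was recorded, and inhibition was derived by comparison with vehicle controls.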

[14] = NCI Yeast Anticancer Drug Screen. Data for the wt1 strain (AID 149);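 further: 0% = growth of vehicle-treated wt1 cultures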; conditions: S. cerevisiae wt1 strain (SPY 50644) growth inhibition, active compounds read high
Procedure, shortened: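 Compounds are added to wt1 yeast cultures. Growth is then measured. Inhibition is expressed relative to vehicle-treated controls.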

[15] = NCI Yeast Anticancer Drug Screen. Data for the rad50EPP+ strain (AID 151);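 further: 0% = growth of vehicle-treated control cultures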; conditions: S. cerevisiae rad50 mutant strain, active compounds read high
Procedure, shortened: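 Vehicle-normalised growth inhibition; rad50EPP+ yeast strain, altered in DNA damage repair, compound-treated.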

[16] = NCI Yeast Anticancer Drug Screen. Data for the rad14 strain (AID 159);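 further: 0% = growth of vehicle-treated control cultures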; conditions: S. cerevisiae rad14 strain growth inhibition, active compounds read high
Procedure, shortened: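 A mutant yeast strain defective in DNA damage repair is treated with compound; inhibition of its growth is scored against untreated, vehicle-exposed cultures.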

[17] = at 5.0 µM (retest, dose inferred, filed as 0.5)
[18] = at 50.0 µM (retest, dose inferred, filed as 5.0)

Cc1ccc(-n2cc(-c3ccc(Cl)cc3)c(C#N)c2N)cc1
growth inhibition [1, 17]: -15% | growth inhibition [1, 18]: 55% | growth inhibition ([1]; at 50.0 µM): 78.3% (active) | growth inhibition ([2]; at 1.2 µM): -5% | growth inhibition ([2]; at 3.7 µM): 1% | growth inhibition ([2]; at 11.0 µM): 4% | growth inhibition ([2]; at 33.0 µM): 6% | growth inhibition ([2]; at 100.0 µM): 41%

CC(Br)C(=O)c1ccc2cc(Br)c3ccccc3c2c1 (centres undefined)
growth inhibition ([3]; at 1.2 µM): -2% | growth inhibition ([3]; at 3.7 µM): -2% | growth inhibition ([3]; at 11.0 µM): -2% | growth inhibition ([3]; at 33.0 µM): 4% | growth inhibition ([3]; at 100.0 µM): 2% | growth inhibition ([4]; at 1.2 µM): -1% | growth inhibition ([4]; at 3.7 µM): -1% | growth inhibition ([4]; at 11.0 µM): -1% | growth inhibition ([4]; at 33.0 µM): 2% | growth inhibition ([4]; at 100.0 µM): 5% | growth inhibition ([5]; at 1.2 µM): 1% | growth inhibition ([5]; at 3.7 µM): -2% | growth inhibition [5, 17]: -3% | growth inhibition ([5]; at 11.0 µM): 10% | growth inhibition ([5]; at 33.0 µM): 0% | growth inhibition [5, 18]: 41% | growth inhibition ([5]; at 50.0 µM): 63.7% | growth inhibition ([5]; at 100.0 µM): 0% | growth inhibition ([6]; at 1.2 µM): 2% | growth inhibition ([6]; at 3.7 µM): 4% | growth inhibition [6, 17]: -5% | growth inhibition ([6]; at 11.0 µM): 6% | growth inhibition ([6]; at 33.0 µM): 6% | growth inhibition [6, 18]: 12% | growth inhibition ([6]; at 50.0 µM): 27.4% | growth inhibition ([6]; at 100.0 µM): 16% | growth inhibition [7, 17]: 2% | growth inhibition [7, 18]: 76% (active) | growth inhibition ([7]; at 50.0 µM): 74.5% (active) | growth inhibition ([8]; at 1.2 µM): -4% | growth inhibition ([8]; at 3.7 µM): -2% | growth inhibition ([8]; at 11.0 µM): -7% | growth inhibition ([8]; at 33.0 µM): -4% | growth inhibition ([8]; at 100.0 µM): -1% | growth inhibition [9, 17]: -24% | growth inhibition [9, 18]: -32% | growth inhibition ([9]; at 50.0 µM): 26.5% | growth inhibition ([10]; at 1.2 µM): -7% | growth inhibition ([10]; at 3.7 µM): -1% | growth inhibition [10, 17]: -10% | growth inhibition ([10]; at 11.0 µM): 3% | growth inhibition ([10]; at 33.0 µM): 2% | growth inhibition [10, 18]: 23% | growth inhibition ([10]; at 50.0 µM): 58% | growth inhibition ([10]; at 100.0 µM): -3% | growth inhibition ([11]; at 1.2 µM): -3% | growth inhibition ([11]; at 3.7 µM): -1% | growth inhibition ([11]; at 11.0 µM): -1% | growth inhibition ([11]; at 33.0 µM): 3% | growth inhibition ([11]; at 100.0 µM): 4% | growth inhibition ([12]; at 1.2 µM): 4% | growth inhibition ([12]; at 3.7 µM): 4% | growth inhibition ([12]; at 11.0 µM): 6% | growth inhibition ([12]; at 33.0 µM): -11% | growth inhibition ([12]; at 100.0 µM): 17% | growth inhibition ([13]; at 1.2 µM): 3% | growth inhibition ([13]; at 3.7 µM): 8% | growth inhibition ([13]; at 11.0 µM): 14% | growth inhibition ([13]; at 33.0 µM): 17% | growth inhibition ([13]; at 100.0 µM): 17% | growth inhibition [1, 17]: 9% | growth inhibition [1, 18]: 38% | growth inhibition ([1]; at 50.0 µM): 68.3% | growth inhibition ([2]; at 1.2 µM): 5% | growth inhibition ([2]; at 3.7 µM): 5% | growth inhibition ([2]; at 11.0 µM): 17% | growth inhibition ([2]; at 33.0 µM): 18% | growth inhibition ([2]; at 100.0 µM): 22%

COC(=O)C1=C(C)NC(C)=C(C(=O)OC)C1c1cccc(/[N+]([O-])=C/c2ccccc2)c1
growth inhibition ([14]; at 1.2 µM): 2% | growth inhibition ([14]; at 3.7 µM): 4% | growth inhibition ([14]; at 11.0 µM): 8% | growth inhibition ([14]; at 33.0 µM): 18% | growth inhibition ([14]; at 100.0 µM): 50% | growth inhibition ([15]; at 1.2 µM): -1% | growth inhibition ([15]; at 3.7 µM): -3% | growth inhibition ([15]; at 11.0 µM): -4% | growth inhibition ([15]; at 33.0 µM): 1% | growth inhibition ([15]; at 100.0 µM): 15% | growth inhibition ([4]; at 1.2 µM): 1% | growth inhibition ([4]; at 3.7 µM): 4% | growth inhibition ([4]; at 11.0 µM): 13% | growth inhibition ([4]; at 33.0 µM): 33% | growth inhibition ([4]; at 100.0 µM): 96% (active) | growth inhibition ([5]; at 1.2 µM): -3% | growth inhibition ([5]; at 3.7 µM): -9% | growth inhibition [5, 17]: 11% | growth inhibition ([5]; at 11.0 µM): -9% | growth inhibition ([5]; at 33.0 µM): 29% | growth inhibition [5, 18]: 35% | growth inhibition ([5]; at 50.0 µM): 64.8% | growth inhibition ([5]; at 100.0 µM): 83% (active) | growth inhibition ([6]; at 1.2 µM): 3% | growth inhibition ([6]; at 3.7 µM): 5% | growth inhibition [6, 17]: 11% | growth inhibition ([6]; at 11.0 µM): 13% | growth inhibition ([6]; at 33.0 µM): 34% | growth inhibition [6, 18]: 25% | growth inhibition ([6]; at 50.0 µM): 40.5% | growth inhibition ([6]; at 100.0 µM): 83% (active) | growth inhibition ([16]; at 1.2 µM): 2% | growth inhibition ([16]; at 3.7 µM): 4% | growth inhibition ([16]; at 11.0 µM): 16% | growth inhibition ([16]; at 33.0 µM): 34% | growth inhibition ([16]; at 100.0 µM): 92% (active) | growth inhibition [7, 17]: 51% | growth inhibition [7, 18]: 50% | growth inhibition ([7]; at 50.0 µM): 51.1% | growth inhibition ([8]; at 1.2 µM): 4% | growth inhibition ([8]; at 3.7 µM): 6% | growth inhibition ([8]; at 11.0 µM): 13% | growth inhibition ([8]; at 33.0 µM): 33% | growth inhibition ([8]; at 100.0 µM): 74% (active) | growth inhibition [9, 17]: 6% | growth inhibition [9, 18]: 33% | growth inhibition ([9]; at 50.0 µM): 44.8% | growth inhibition ([10]; at 1.2 µM): 1% | growth inhibition ([10]; at 3.7 µM): 4% | growth inhibition [10, 17]: 43% | growth inhibition ([10]; at 11.0 µM): 10% | growth inhibition ([10]; at 33.0 µM): 30% | growth inhibition [10, 18]: 79% (active) | growth inhibition ([10]; at 50.0 µM): 59.6% | growth inhibition ([10]; at 100.0 µM): 91% (active) | growth inhibition ([11]; at 1.2 µM): 0% | growth inhibition ([11]; at 3.7 µM): 1% | growth inhibition ([11]; at 11.0 µM): 8% | growth inhibition ([11]; at 33.0 µM): 32% | growth inhibition ([11]; at 100.0 µM): 95% (active) | growth inhibition ([12]; at 1.2 µM): 3% | growth inhibition ([12]; at 3.7 µM): 3% | growth inhibition ([12]; at 11.0 µM): 12% | growth inhibition ([12]; at 33.0 µM): 39% | growth inhibition ([12]; at 100.0 µM): 96% (active) | growth inhibition ([13]; at 1.2 µM): 1% | growth inhibition ([13]; at 3.7 µM): 5% | growth inhibition ([13]; at 11.0 µM): 12% | growth inhibition ([13]; at 33.0 µM): 71% (active) | growth inhibition ([13]; at 100.0 µM): 96% (active) | growth inhibition [1, 17]: 4% | growth inhibition [1, 18]: 40% | growth inhibition ([1]; at 50.0 µM): 66% | growth inhibition ([2]; at 1.2 µM): 2% | growth inhibition ([2]; at 3.7 µM): 7% | growth inhibition ([2]; at 11.0 µM): 17% | growth inhibition ([2]; at 33.0 µM): 48% | growth inhibition ([2]; at 100.0 µM): 93% (active)
